Targets with a hit are over-represented here; the source holds about 8,800 in all. About 0.5% of all pairs of compound and target were hits.
Legend:
Assay in all cases: log2 fold change, soluble protein after heating vs DMSO (PISA); higher = thermal stabilisation; K562 lysate, 10 uM; active = over 0.2 and 3.5 SD of the protein, either way, in both replicates (recomputed)
[1] = compound: CCCS(=O)(=O)Nc1ccc(F)c(C(=O)c2c[nH]c3ncc(-c4ccc(Cl)cc4)cc23)c1F [vemurafenib]
Procedure, shortened: (§1)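 Values give the log-two fold change in thermal stability against solvent controls, from duplicates. Crude K562 extract at 1 mg/mL protein, made by dounce homogenisation in PBS pH 7.4 with 1 mM MgCl2, was treated with 10 μM compound for 30 min. After 3 min heating across 48°C-58°C, aliquots were pooled, adjusted to 0.5% NP-40 at 4°C and centrifuged at 21,000xg for 90 min. The supernatant was measured by TMTpro 16plex LC-MS/MS with channel sums equalised.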

[2] = compound: CCCS(=O)(=O)Nc1ccc(F)c(C(=O)c2c[nH]c3ncc(Cl)cc23)c1F
Procedure, shortened: as §1

[3] = compound: CCN(CCCOc1ccc2c(Nc3cc(CC(=O)Nc4cccc(F)c4)[nH]n3)ncnc2c1)CCOP(=O)(O)O [barasertib]
Procedure, shortened: as §1

[4] = compound: CC[C@@H]1C(=O)N(C)c2cnc(Nc3ccc(C(=O)NC4CCN(C)CC4)cc3OC)nc2N1C1CCCC1
Procedure, shortened: as §1

[5] = compound: CC[C@@H]1C(=O)N(C)c2cnc(Nc3ccc(C(=O)N[C@H]4CC[C@H](N5CCN(CC6CC6)CC5)CC4)cc3OC)nc2N1C(C)C [volasertib]
Procedure, shortened: as §1

[6] = compound: CCn1c(C(=O)N(C2CC2)C2CC2)cc2c3c(ncn3C)c(Nc3cc(C)n(C)n3)nc21
Procedure, shortened: as §1

[7] = compound: CCn1cc(-c2ccnc3[nH]c(-c4cccc(CN(C)C)c4)cc23)c(-c2ccc(NC(=O)N(C)C)cc2)n1
Procedure, shortened: as §1

[8] = compound: CN1CCC(CNc2ccc3ncc(-c4cccc(OC(F)(F)F)c4)n3n2)CC1
Procedure, shortened: as §1

[9] = compound: CN1CCN(CCOc2cc(OC3CCOCC3)c3c(Nc4c(Cl)ccc5c4OCO5)ncnc3c2)CC1 [saracatinib]
Procedure, shortened: as §1

[10] = compound: CN1CCN(c2nc(C3=C(c4c[nH]c5ccccc45)C(=O)NC3=O)c3ccccc3n2)CC1 [sotrastaurin]
Procedure, shortened: as §1

[11] = compound: CN1CC[C@H](c2c(O)cc(O)c3c(=O)cc(-c4ccccc4Cl)oc23)[C@H](O)C1 [alvocidib]
Procedure, shortened: as §1

[12] = compound: CN1CCc2c(c3ccccc3n2Cc2ccc(C(=O)NO)cc2)C1 [Tubastatin A]
Procedure, shortened: as §1

[13] = compound: CNC(=O)C1=CC=CC=C1NC2=NC(=NC=C2Cl)NC3=C(C=C(C=C3)N4CCOCC4)OC
Procedure, shortened: as §1

[14] = compound: CNC(=O)c1ccc(Nc2ncc(C(F)(F)F)c(NCc3nccnc3N(C)S(C)(=O)=O)n2)cc1 [defactinib]
Procedure, shortened: as §1

[15] = compound: CNc1nc(-c2ccc3c(N)n[nH]c3c2)cc(N2C[C@@H](C(=O)NC3CCCCC3)CC[C@H]2C)n1
Procedure, shortened: as §1

[16] = compound: COC(=O)N[C@@H](C)CNc1nccc(-c2cn(C(C)C)nc2-c2cc(Cl)cc(NS(C)(=O)=O)c2F)n1 [encorafenib]
Procedure, shortened: as §1

[17] = compound: COC(=O)[C@H](CCSC)NC(=O)C1=C(C=C(C=C1)NC[C@H](CS)N)C2=CC=CC=C2
Procedure, shortened: as §1

[18] = compound: COc1cc(Nc2ncc3c(n2)-c2ccc(Cl)cc2C(c2c(F)cccc2OC)=NC3)ccc1C(=O)O [alisertib]
Procedure, shortened: as §1

[19] = compound: COc1cc2nc(-c3cc(F)ccc3O)nc(N[C@@H]3CNC[C@H]3C(C)(C)O)c2cc1OC
Procedure, shortened: as §1

[20] = compound: COc1cc2ncnc(Nc3ccc(F)c(Cl)c3)c2cc1OCCCN1CCOCC1 [gefitinib]
Procedure, shortened: as §1

Measured: log2 fold change

WDR45 isoform 2 (UniProt Q9Y484)
UniProt Q9Y484, sequence (Q9Y484 whole entry, looked up): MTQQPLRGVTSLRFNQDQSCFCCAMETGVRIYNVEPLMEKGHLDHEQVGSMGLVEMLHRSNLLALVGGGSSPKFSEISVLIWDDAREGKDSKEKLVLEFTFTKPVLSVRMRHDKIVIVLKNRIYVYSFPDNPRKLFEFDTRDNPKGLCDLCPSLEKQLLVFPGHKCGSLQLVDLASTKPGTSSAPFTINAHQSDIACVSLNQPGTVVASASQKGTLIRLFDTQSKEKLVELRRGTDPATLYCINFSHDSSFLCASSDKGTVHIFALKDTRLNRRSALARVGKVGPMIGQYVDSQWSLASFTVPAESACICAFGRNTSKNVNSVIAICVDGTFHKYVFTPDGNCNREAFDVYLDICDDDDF
inactive: [1] -0.028 | [2] 0.043 | [3] 0.005 | [4] 0.052 | [5] 0 | [6] 0.12 | [7] -0.19 | [8] 0.086 | [9] 0.01 | [10] 0.024 | [11] -0.065 | [12] -0.067 | [13] -0.001 | [14] 0.013 | [15] -0.059 | [16] -0.042 | [17] -0.051 | [18] 0.021 | [19] -0.008 | [20] 0.037

VPS37B (UniProt Q9H9H4)
UniProt Q9H9H4, sequence (Q9H9H4 whole entry, looked up): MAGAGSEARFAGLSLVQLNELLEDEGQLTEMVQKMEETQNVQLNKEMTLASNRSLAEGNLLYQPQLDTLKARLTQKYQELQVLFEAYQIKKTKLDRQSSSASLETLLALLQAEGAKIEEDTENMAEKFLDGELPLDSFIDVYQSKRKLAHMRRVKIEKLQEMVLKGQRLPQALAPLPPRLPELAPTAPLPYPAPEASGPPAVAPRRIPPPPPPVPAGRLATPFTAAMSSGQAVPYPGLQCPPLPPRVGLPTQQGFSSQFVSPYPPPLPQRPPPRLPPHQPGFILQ
inactive: [1] -0.001 | [2] 0.003 | [3] -0.012 | [4] 0.047 | [5] -0.011 | [6] 0.005 | [7] -0.018 | [8] 0.04 | [9] 0.048 | [10] 0.01 | [11] 0.025 | [12] -0.034 | [13] -0.047 | [14] 0.052 | [15] 0.024 | [16] -0.014 | [17] -0.053 | [18] -0.019 | [19] -0.003 | [20] -0.071

YES1 (UniProt P07947)
UniProt P07947, sequence (P07947 whole entry, looked up): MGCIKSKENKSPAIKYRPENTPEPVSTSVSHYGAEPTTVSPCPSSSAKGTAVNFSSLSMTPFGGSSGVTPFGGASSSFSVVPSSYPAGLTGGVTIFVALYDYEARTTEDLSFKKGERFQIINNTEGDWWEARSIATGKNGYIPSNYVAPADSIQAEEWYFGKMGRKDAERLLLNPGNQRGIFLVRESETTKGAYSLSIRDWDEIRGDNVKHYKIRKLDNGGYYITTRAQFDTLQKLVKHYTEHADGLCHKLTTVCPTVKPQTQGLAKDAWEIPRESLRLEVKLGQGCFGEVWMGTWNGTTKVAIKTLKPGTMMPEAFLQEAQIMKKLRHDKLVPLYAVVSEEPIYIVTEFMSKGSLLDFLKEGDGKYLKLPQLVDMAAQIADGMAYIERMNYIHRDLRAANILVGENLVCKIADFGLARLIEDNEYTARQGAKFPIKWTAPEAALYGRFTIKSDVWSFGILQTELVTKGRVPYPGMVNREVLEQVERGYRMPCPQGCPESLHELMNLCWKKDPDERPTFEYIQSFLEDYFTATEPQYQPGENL
inactive: [1] 0.068 | [2] 0.088 | [3] 0.334 | [4] -0.086 | [5] -0.205 | [6] -0.106 | [7] -0.146 | [8] -0.007 | [9] 0.331 | [10] -0.084 | [11] -0.065 | [12] 0.171 | [13] -0.003 | [14] -0.228 | [15] -0.094 | [16] -0.009 | [17] -0.024 | [18] 0.049 | [19] 0.087 | [20] -0.13

VTN (UniProt P04004)
UniProt P04004, sequence (P04004 whole entry, looked up): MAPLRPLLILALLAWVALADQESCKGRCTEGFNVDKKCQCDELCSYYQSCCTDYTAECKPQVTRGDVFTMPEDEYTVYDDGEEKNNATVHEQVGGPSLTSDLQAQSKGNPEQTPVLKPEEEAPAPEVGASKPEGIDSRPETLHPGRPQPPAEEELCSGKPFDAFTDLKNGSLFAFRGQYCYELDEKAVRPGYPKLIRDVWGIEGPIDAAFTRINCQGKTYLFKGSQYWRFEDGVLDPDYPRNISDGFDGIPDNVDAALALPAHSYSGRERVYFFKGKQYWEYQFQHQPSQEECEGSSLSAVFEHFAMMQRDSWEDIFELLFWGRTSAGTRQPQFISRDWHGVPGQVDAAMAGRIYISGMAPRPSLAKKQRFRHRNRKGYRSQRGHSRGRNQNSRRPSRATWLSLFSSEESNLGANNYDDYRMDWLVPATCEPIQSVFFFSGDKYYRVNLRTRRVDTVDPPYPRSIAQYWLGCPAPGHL
inactive: [1] 0.029 | [2] 0.058 | [3] 0.043 | [4] 0.063 | [5] -0.001 | [6] 0.011 | [8] 0.289 | [9] 0.075 | [10] -0.012 | [11] -0.112 | [12] -0.012 | [13] -0.095 | [14] 0.104 | [15] -0.061 | [16] 0.089 | [17] -0.074 | [18] -0.041 | [19] 0.014 | [20] 0.009
active: [7] -0.615

YRDC (UniProt Q86U90)
UniProt Q86U90, sequence (Q86U90 whole entry, looked up): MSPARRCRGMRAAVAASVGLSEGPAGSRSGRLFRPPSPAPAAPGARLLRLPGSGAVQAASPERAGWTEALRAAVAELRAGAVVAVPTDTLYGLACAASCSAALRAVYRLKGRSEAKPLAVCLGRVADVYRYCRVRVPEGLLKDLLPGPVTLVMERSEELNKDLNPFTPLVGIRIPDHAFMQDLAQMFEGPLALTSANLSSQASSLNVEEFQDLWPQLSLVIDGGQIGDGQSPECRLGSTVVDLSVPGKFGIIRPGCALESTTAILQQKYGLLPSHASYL
inactive: [1] 0.03 | [2] 0.093 | [3] 0.019 | [4] 0.04 | [5] -0.005 | [6] -0.045 | [7] -0.019 | [8] 0.089 | [9] -0.043 | [10] -0.002 | [11] 0.015 | [12] -0.006 | [13] 0.044 | [14] -0.023 | [15] 0.043 | [16] 0.003 | [17] -0.1 | [18] -0.014 | [19] -0.004 | [20] -0.001

VPS35L (UniProt Q7Z3J2)
UniProt Q7Z3J2, sequence (Q7Z3J2 whole entry, looked up): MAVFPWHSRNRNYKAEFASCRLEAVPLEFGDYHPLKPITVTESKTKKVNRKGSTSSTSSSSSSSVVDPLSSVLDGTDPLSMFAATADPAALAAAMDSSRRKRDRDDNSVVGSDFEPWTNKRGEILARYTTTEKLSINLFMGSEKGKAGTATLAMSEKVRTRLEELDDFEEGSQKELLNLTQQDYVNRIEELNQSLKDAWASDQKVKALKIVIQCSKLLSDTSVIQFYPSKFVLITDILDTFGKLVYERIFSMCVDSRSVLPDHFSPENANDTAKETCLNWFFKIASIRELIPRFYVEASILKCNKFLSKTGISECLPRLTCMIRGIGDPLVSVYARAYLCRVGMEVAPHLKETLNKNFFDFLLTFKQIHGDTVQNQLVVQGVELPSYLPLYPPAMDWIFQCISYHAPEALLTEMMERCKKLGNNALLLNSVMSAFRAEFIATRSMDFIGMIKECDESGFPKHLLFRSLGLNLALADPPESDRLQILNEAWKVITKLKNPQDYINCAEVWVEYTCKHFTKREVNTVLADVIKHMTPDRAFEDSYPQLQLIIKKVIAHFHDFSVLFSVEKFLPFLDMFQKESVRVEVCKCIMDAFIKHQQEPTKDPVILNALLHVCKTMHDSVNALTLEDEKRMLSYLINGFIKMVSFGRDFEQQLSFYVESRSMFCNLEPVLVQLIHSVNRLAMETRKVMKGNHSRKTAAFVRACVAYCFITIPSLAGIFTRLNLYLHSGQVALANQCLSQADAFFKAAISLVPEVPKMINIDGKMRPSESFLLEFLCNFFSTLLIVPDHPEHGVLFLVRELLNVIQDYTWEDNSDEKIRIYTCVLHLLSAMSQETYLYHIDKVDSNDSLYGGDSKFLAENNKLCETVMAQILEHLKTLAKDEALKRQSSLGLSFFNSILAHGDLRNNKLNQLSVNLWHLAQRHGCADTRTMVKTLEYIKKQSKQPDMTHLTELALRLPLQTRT
inactive: [1] 0.016 | [2] 0.002 | [3] 0.001 | [4] -0.072 | [5] -0.047 | [6] -0.004 | [7] -0.02 | [8] -0.005 | [9] 0.004 | [10] 0.046 | [11] 0 | [12] -0.083 | [13] 0.015 | [14] 0.036 | [15] -0.013 | [16] 0.014 | [17] 0.006 | [18] -0.034 | [19] -0.023 | [20] -0.076

ZMAT2 (UniProt Q96NC0)
UniProt Q96NC0, sequence (Q96NC0 whole entry, looked up): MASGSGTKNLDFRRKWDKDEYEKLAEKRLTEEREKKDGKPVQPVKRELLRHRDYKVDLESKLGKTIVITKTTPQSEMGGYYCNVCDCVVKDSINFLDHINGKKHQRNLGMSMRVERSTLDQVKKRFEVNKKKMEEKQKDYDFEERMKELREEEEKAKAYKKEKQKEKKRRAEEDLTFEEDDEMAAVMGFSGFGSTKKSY
inactive: [1] -0.015 | [2] 0 | [3] -0.041 | [4] 0.062 | [5] 0.039 | [6] -0.026 | [7] -0.034 | [8] 0.087 | [9] 0.017 | [10] -0.036 | [11] -0.001 | [12] 0.053 | [13] -0.012 | [14] -0.001 | [15] -0.037 | [16] -0.035 | [17] -0.014 | [18] 0.009 | [19] 0.001 | [20] 0.013

VARS (UniProt P26640)
UniProt P26640, sequence (P26640 whole entry, looked up): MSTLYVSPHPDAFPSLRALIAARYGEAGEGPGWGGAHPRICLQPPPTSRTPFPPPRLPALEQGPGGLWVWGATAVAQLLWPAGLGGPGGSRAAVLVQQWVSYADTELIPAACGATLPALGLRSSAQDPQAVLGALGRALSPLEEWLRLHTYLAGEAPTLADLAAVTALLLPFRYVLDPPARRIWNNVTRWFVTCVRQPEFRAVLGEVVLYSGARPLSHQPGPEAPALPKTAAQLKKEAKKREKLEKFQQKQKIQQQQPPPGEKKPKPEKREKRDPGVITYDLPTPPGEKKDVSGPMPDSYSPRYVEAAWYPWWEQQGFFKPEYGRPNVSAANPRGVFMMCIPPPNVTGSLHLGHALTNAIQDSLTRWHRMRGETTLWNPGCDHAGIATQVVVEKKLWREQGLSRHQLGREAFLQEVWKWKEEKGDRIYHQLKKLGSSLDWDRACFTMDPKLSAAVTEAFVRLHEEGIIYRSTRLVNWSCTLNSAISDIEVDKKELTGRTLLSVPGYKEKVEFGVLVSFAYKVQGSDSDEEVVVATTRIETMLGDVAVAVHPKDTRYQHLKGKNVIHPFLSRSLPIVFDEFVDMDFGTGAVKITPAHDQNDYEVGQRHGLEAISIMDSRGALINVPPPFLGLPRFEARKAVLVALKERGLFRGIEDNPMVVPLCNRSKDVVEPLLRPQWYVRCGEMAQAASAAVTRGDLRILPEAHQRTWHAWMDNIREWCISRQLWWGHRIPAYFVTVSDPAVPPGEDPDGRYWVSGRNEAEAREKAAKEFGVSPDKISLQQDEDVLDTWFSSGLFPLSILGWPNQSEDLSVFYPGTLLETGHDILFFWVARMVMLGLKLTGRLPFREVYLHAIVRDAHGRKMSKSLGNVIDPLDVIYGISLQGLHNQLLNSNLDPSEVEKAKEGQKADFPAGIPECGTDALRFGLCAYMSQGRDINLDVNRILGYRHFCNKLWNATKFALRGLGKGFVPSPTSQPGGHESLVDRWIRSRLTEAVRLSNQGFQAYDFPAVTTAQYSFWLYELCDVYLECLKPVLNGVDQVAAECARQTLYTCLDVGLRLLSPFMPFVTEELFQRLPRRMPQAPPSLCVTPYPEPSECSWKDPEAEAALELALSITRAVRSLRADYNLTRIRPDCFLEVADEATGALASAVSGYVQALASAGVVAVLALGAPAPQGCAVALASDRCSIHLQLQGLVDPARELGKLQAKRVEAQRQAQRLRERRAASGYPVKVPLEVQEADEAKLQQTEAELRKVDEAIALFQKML
inactive: [1] 0.028 | [2] 0.007 | [3] 0.036 | [4] -0.077 | [5] -0.082 | [6] 0.04 | [7] -0.014 | [8] -0.039 | [9] -0.001 | [10] 0.03 | [11] -0.003 | [12] -0.086 | [13] 0.002 | [14] 0.025 | [15] -0.008 | [16] -0.008 | [17] 0.16 | [18] -0.02 | [19] 0.003 | [20] -0.006

— the supplement of paper PMC10849652
